Results on 175 sequences are retold here after paper PMC6212790, “How bacterial xenogeneic silencer rok distinguishes foreign from self DNA in its resident genome”.

The full ranking holds about 33,000 sequences; the median of “e-score” is about -0.037, and the highest 2% start at about 0.34. Only a selection was taken, and the highest values are over-represented in it overall.

The target of this test is T1, GST-Rok (full length) (Bacillus subtilis subsp. subtilis str. …, UniProt O34857 1-191).
T1 sequence: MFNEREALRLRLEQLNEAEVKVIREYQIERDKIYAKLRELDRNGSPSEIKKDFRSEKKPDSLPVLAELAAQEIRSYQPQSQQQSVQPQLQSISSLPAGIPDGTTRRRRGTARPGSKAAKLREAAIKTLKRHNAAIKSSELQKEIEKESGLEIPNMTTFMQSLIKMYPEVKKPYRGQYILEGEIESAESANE
The experiment in a line: protein binding microarray; Rok is a gene silencer of Bacillus subtilis; high values mean tight binding. The conditions noted are these: protein: recombinant; tags: GST (pTH5325, pDEST15-Magic modified); dsDNA, one strand shown. The gist of the method:
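Every oligonucleotide joins a 25-mer constant primer to a 35-mer variable part drawn from a de Bruijn sequence of order 10, so each non-palindromic 8-mer appears at least 32 times and each palindromic 8-mer 16 times. The preference for every 8-mer is reported as a unitless, rank-based enrichment score (E-score). This score spans 0.5 for the most favored 8-mer to −0.5 for the most disfavored.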
For the sequence CTACCTAG, the binding signal amounted to 0.235 E-score.
As for ATAGAGAG, the figure is -0.0418 E-score.
For CACTATTA, the binding signal is 0.268 E-score.
Regarding TGGTATAA, the binding signal was found to be 0.349 E-score.
As for CGCAAGCC, the binding signal was -0.112 E-score.
For GATTTACA the value was 0.345 E-score; for CACATCTC, 0.0106 E-score; for AAAAACTT, -0.0545 E-score.
Consider AGAGACTA, for which the binding signal was 0.093 E-score.
Consider ACTACAAC, for which the binding signal amounted to 0.293 E-score.
Turning to ATGGTAAC, the binding signal was 0.214 E-score.
For AATCTCCG, the binding signal turned out to be 0.0469 E-score.
With ATAAATAA, the binding signal is 0.329 E-score.
For CCTATCTA the value was 0.34 E-score; for GCCGTGAC, -0.176 E-score.
Turning to ATCGTTTA, the binding signal is -0.0103 E-score.
For CACTACCA the value was 0.221 E-score; for GACGACGC, 0.0038 E-score; for ACCGCACT, 0.0535 E-score.
As to AGTAATAA, the binding signal was found to be 0.197 E-score.
As for GAATAGAA, the figure is 0.101 E-score; as for ATTTAGTA, 0.363 E-score; as for CAGTTACA, 0.24 E-score.
For AGAAAGAT the value was 0.0756 E-score; for TATACTAA, 0.364 E-score.
As for GCTTTTTA, the figure is 0.157 E-score.
For ACATTGGT, the binding signal came to 0.186 E-score.
Regarding AAATAGTG, the binding signal came to 0.231 E-score.
As for AACAGTAG, the figure is 0.354 E-score; as for CCGGCAGC, -0.14 E-score.
For AAGTGAGC the value was -0.093 E-score.
Regarding ATAATTAT, the binding signal turned out to be 0.268 E-score.
As for ATATGTAA, the figure is 0.286 E-score; as for AACTAGGT, 0.361 E-score.
AATAATGC: the binding signal is 0.352 E-score.
Regarding ACTTCGTC, the binding signal turned out to be -0.0747 E-score.
With CGTACTAG, the binding signal was determined as 0.0856 E-score.
With GTTAAGTA, the binding signal amounted to 0.191 E-score.
As to ATACGTAA, the binding signal worked out at 0.323 E-score.
For ACAGAACC the value was -0.171 E-score.
In the case of CACCGGTA, the binding signal is 0.056 E-score.
Consider ATAGGTAC, for which the binding signal came out at 0.219 E-score.
With GACTAGGA, the binding signal was -0.00844 E-score.
As to GGTATATA, the binding signal was 0.386 E-score.
As to CATAGTAG, the binding signal was determined as 0.0836 E-score.
Turning to AGGCTTAA, the binding signal was -0.159 E-score.
As for TCCAGAAA, the figure is -0.00865 E-score.
On to GTGTATTA, for which the binding signal came out at 0.205 E-score.
As for AAATGATA, the figure is 0.37 E-score; as for ACTATCAC, 0.34 E-score.
As for AAACTACG, the figure is 0.377 E-score.
For CTTAACTA the value was 0.313 E-score; for CAAACTAC, 0.43 E-score.
As to ACCGTCGA, the binding signal is 0.0177 E-score.
As for CAAATCTA, the figure is 0.377 E-score; as for CAAGCGTA, -0.175 E-score; as for ACAATAAC, 0.214 E-score.
Turning to CTATATGC, the binding signal is 0.185 E-score.
For AAGCCAGC the value was -0.00201 E-score; for AAAATACC, 0.373 E-score; for GAATGTAC, 0.303 E-score.
As for ATAGAAAT, the figure is 0.337 E-score; as for GTATAATA, 0.407 E-score.
For CATACATC, the binding signal was determined as 0.158 E-score.
CAGAGTTA: the binding signal was found to be -0.0506 E-score.
CCATCCGC: the binding signal was -0.114 E-score.
Regarding CGCGGTAA, the binding signal turned out to be 0.147 E-score.
For CCAAACTC the value was -0.0373 E-score; for GATGTAGC, 0.0838 E-score.
For AGTGATAC the value was 0.231 E-score.
As for ACTTACAA, the figure is 0.176 E-score; as for GCGACTGA, 0.0748 E-score; as for ATACTACG, 0.339 E-score.
For AACTAAAG, the binding signal was -0.0498 E-score.
For TGCATTAA the value was 0.25 E-score; for AATATAGA, 0.365 E-score; for ACTATTAA, 0.289 E-score.
For GGAAACAA the value was 0.207 E-score; for ATGATATA, 0.389 E-score; for ATATACCG, 0.385 E-score.
Turning to CTATAGTA, the binding signal was 0.365 E-score.
AGTAATTA: the binding signal came out at 0.381 E-score.
On to ATGCATGG, for which the binding signal was found to be 0.0449 E-score.
As for AGTACTAG, the binding signal stood at 0.385 E-score.
As for AATAGAGA, the figure is 0.239 E-score; as for AGAGACCT, -0.154 E-score.
With GGTAGATA, the binding signal was found to be 0.451 E-score.
As for CAATTGTA, the figure is 0.339 E-score; as for AACAGGCG, -0.0571 E-score; as for GATAGTAC, 0.18 E-score.
On to TACTTCTA, for which the binding signal stood at 0.36 E-score.
Take AATAACTG: the binding signal worked out at 0.195 E-score.
In the case of CATCTTAG, the binding signal is 0.118 E-score.
For the sequence AATACTCG, the binding signal is 0.085 E-score.
As for ATTACGAG, the figure is 0.154 E-score; as for AGACTACT, 0.209 E-score; as for GACGATGA, -0.103 E-score.
As for AATATTAT, the binding signal turned out to be 0.208 E-score.
For AATCGATA, the binding signal was 0.281 E-score.
As for GTACGATA, the figure is 0.252 E-score; as for AAAATACA, 0.344 E-score.
Consider CCAAAAAG, for which the binding signal stood at -0.177 E-score.
For AATAAGGC the value was -0.0153 E-score; for CAGAAATA, 0.303 E-score; for ATCTACCC, 0.25 E-score.
As for CTCTTTAC, the figure is 0.158 E-score; as for AAACTAAC, 0.233 E-score; as for GAATATCA, 0.18 E-score.
With CGTGATAA, the binding signal was 0.124 E-score.
As for GGATGTTA, the figure is 0.0229 E-score; as for AGAGTGAA, -0.0866 E-score; as for AACGCCCT, -0.11 E-score.
As for GCTATATA, the figure is 0.389 E-score; as for GTCCGTCA, -0.0558 E-score.
As for ATATTCTA, the figure is 0.424 E-score; as for GTCTATCA, -0.00992 E-score; as for AACCATCC, -0.0159 E-score.
As for GATTATAC, the binding signal is 0.217 E-score.
Regarding CTGTCTAA, the binding signal is -0.0397 E-score.
As for CCTCTCTA, the figure is -0.198 E-score; as for AGTACTAA, 0.357 E-score.
Take TATATTGA: the binding signal was 0.278 E-score.
For AGTTCGTC the value was 0.0184 E-score; for TAGGCTAA, -0.112 E-score; for AGAAACAA, 0.253 E-score.
As for AATTATCG, the figure is 0.217 E-score; as for GATTTATA, 0.315 E-score; as for AATATACT, 0.395 E-score.
Take AATGGAGT: the binding signal was determined as 0.0603 E-score.
Take CCTGGCGA: the binding signal worked out at -0.199 E-score.
Take GTCATCTA: the binding signal was determined as 0.113 E-score.
As for GCGTATCA, the figure is 0.0845 E-score; as for AGTTATAC, 0.329 E-score.
As for GTCTACAC, the figure is -0.0482 E-score; as for ACCATCTC, -0.0707 E-score; as for GTACTTAA, 0.275 E-score.
For ACACAAGC, the binding signal is -0.0939 E-score.
As for TCCAGTCA, the figure is -0.0213 E-score; as for CGAAAAGA, 0.00822 E-score; as for ATCCTATG, 0.106 E-score.
Consider ACGCCGAC, for which the binding signal came out at -0.196 E-score.
As for ATAGCAGA, the figure is 0.144 E-score; as for GTAGAGAA, 0.189 E-score; as for AGTGGTCC, -0.177 E-score.
For the sequence AGTGCGTC, the binding signal is 0.0828 E-score.
For CGAACTAG, the binding signal is 0.319 E-score.
With AGAATGTA, the binding signal worked out at 0.201 E-score.
For CAACCGGC, the binding signal is -0.0977 E-score.
For GAGTTTGA the value was -0.199 E-score; for ATCTAGCC, 0.178 E-score; for CGTAGATA, 0.258 E-score.
As for AACCACCT, the figure is -0.126 E-score; as for AGTTATAT, 0.291 E-score.
Take CACTTATC: the binding signal was 0.23 E-score.
TCTTAAGA: the binding signal was determined as 0.00924 E-score.
As for GGTAGGTA, the figure is 0.304 E-score; as for AACATTAC, 0.214 E-score; as for TTATAAAA, 0.236 E-score.
Consider ATTATATG, for which the binding signal came out at 0.269 E-score.
For AAACCCGT the value was -0.0147 E-score.
As for AATATGTA, the figure is 0.416 E-score; as for AACTACTC, 0.381 E-score.
For ACTAGTCC the value was 0.108 E-score.
Regarding ATTAATAA, the binding signal amounted to 0.182 E-score.
For the sequence GTATAAAA, the binding signal came to 0.343 E-score.
For ACATAGTA the value was 0.306 E-score; for GGAAACTA, 0.362 E-score; for GATAACTA, 0.222 E-score.
GGTAGAAA: the binding signal is 0.472 E-score.
As for CGCGGCAA, the figure is 0.00655 E-score; as for AGTAGGTC, 0.069 E-score; as for GTAAACAA, 0.0786 E-score.
Turning to CTCATCCA, the binding signal came to 0.013 E-score.
As for ATTGGTAG, the figure is 0.371 E-score.
Regarding ATAATGTG, the binding signal was 0.201 E-score.
